The results in this text go back to PubChem BioAssay (NCI).

The nature of assay [1]: NCI Yeast Anticancer Drug Screen. Data for the rad50 strain (AID 155).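 Also: 0% = growth of vehicle-only cultures of the same strain.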 To be noted: S. cerevisiae rad50 strain growth inhibition, active compounds read high. The gist of the method:
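Cells are treated with compound, grown, and their growth is then scored against vehicle-only cultures of the same repair-deficient yeast strain.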

Assay [2] can be described thus: NCI Yeast Anticancer Drug Screen. Data for the mec2-1 strain (AID 157). To be noted: S. cerevisiae mec2-1 strain, active compounds read high. The gist of the method: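 Strain: mec2-1 (DNA repair/cell cycle alteration). Compound exposure, then growth measured; inhibition expressed relative to vehicle.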
Assay [3] in a line: NCI Yeast Anticancer Drug Screen. Data for the sgs1 mgt1 strain (AID 161).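 Also: 0% = growth of cultures given vehicle only.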 Particulars: S. cerevisiae sgs1 mgt1 strain, active compounds read high. The procedure, abridged:
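Genetically altered yeast, compound exposure, growth inhibition relative to vehicle.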

A short description of assay [4]: NCI Yeast Anticancer Drug Screen. Data for the cln2 rad14 strain (AID 165).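 Also: 0% = growth equal to vehicle treated cultures.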 Particulars: S. cerevisiae cln2 rad14 strain, active compounds read high. The gist of the method: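 Compounds are applied to the cln2 rad14 yeast strain, and growth is then compared with that of vehicle-treated cultures to give inhibition.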
Assay [5] can be described thus: NCI Yeast Anticancer Drug Screen. Data for the bub3 strain (AID 167). Particulars: S. cerevisiae bub3 mutant strain, active compounds read high. The procedure, abridged: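 Part of a panel of yeast mutants defective in DNA damage repair or cell cycle regulation. Each strain is grown with compound, and inhibition is calculated relative to solvent-treated cultures.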
A short description of assay [6]: NCI Yeast Anticancer Drug Screen. Data for the mlh1 rad18 strain (AID 175). Particulars: S. cerevisiae mlh1 rad18 strain growth inhibition, active compounds read high. The procedure, abridged:
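Read-out is yeast growth inhibition, calculated against vehicle-only controls. The compound was applied to a strain engineered with DNA damage repair alterations.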

The mark [7] stands for this setting: at 5.0 µM (retest, dose inferred, filed as 0.5).
Setting [8] is: at 50.0 µM (retest, dose inferred, filed as 5.0).

Compounds without any hit were thinned out: in the full panel of roughly 79,000, 15% have a hit. Values without a mark were called inactive. Activity calls are given as the source filed them. Rule as the data show it: active = growth inhibition above about 70%; inactive = the rest.

As to `Nc1cc(Cl)ccc1C(=O)O`, the growth inhibition in assay [1] (setting [7]) is 34%; in assay [1] (setting [8]), 78% (active); in assay [1] (at 50.0 µM), 81.2% (active); in assay [2] (setting [7]), 7%; in assay [2] (setting [8]), 32%; in assay [2] (at 50.0 µM), 91.7% (active). The growth inhibition is 14% in assay [3] (setting [7]); 39% in assay [3] (setting [8]); 49.8% in assay [3] (at 50.0 µM); -2% in assay [4] (setting [7]); 30% in assay [4] (setting [8]); 42.7% in assay [4] (at 50.0 µM). Besides, the growth inhibition in assay [5] (setting [7]) is 3%; in assay [5] (setting [8]), 50%; in assay [5] (at 50.0 µM), 96.4% (active); in assay [6] (setting [7]) it was 21%; in assay [6] (setting [8]), 59%; in assay [6] (at 50.0 µM), 50.2%.
As for `COc1ccc(C2CC(c3c(O)ccc4ccccc34)=NN2)cc1OC` (stereo not given), the growth inhibition in assay [1] (setting [7]) is -4%; in assay [1] (setting [8]), 97% (active); in assay [1] (at 50.0 µM) it was 89.2% (active); in assay [2] (setting [7]), -3%; in assay [2] (setting [8]), 97% (active); in assay [2] (at 50.0 µM), 91.8% (active). The growth inhibition in assay [3] (setting [7]) was -6%; in assay [3] (setting [8]), 97% (active); in assay [3] (at 50.0 µM), 90.4% (active); in assay [4] (setting [7]), -11%; in assay [4] (setting [8]), 97% (active); in assay [4] (at 50.0 µM), 90.2% (active). The growth inhibition in assay [5] (setting [7]) is 8%; in assay [5] (setting [8]) it was 96% (active); in assay [5] (at 50.0 µM), 90.5% (active); in assay [6] (setting [7]) it was -1%; in assay [6] (setting [8]), 97% (active); in assay [6] (at 50.0 µM), 89.7% (active).
As for `CC(=O)CCCOC(C)=O`, the growth inhibition in assay [1] (setting [7]) is 63%; in assay [1] (setting [8]), 78% (active); in assay [1] (at 50.0 µM), 14.7%; in assay [2] (setting [7]) it was 22%; in assay [2] (setting [8]) it was 40%; in assay [2] (at 50.0 µM), -5.8%. In addition, the growth inhibition in assay [3] (setting [7]) was 77% (active); in assay [3] (setting [8]), 78% (active); in assay [3] (at 50.0 µM) it was 7.85%; in assay [4] (setting [7]) it was 10%; in assay [4] (setting [8]), 22%; in assay [4] (at 50.0 µM), 24.6%. Also, the growth inhibition in assay [5] (setting [7]) is 62%; in assay [5] (setting [8]) it was 86% (active); in assay [5] (at 50.0 µM) it was -0.55%; in assay [6] (setting [7]), 45%; in assay [6] (setting [8]), 75% (active); in assay [6] (at 50.0 µM), 31.6%.
On to `O=c1[nH]c(=O)c2n[nH]nc2[nH]1`, for which the growth inhibition in assay [1] (setting [7]) is 6%; in assay [1] (setting [8]) it was 3%; in assay [1] (at 50.0 µM), 0.45%; in assay [2] (setting [7]), -1%; in assay [2] (setting [8]), 5%; in assay [2] (at 50.0 µM), -4.95%. The growth inhibition was 1% in assay [3] (setting [7]); 9% in assay [3] (setting [8]); 33.4% in assay [3] (at 50.0 µM); 9% in assay [4] (setting [7]); 8% in assay [4] (setting [8]); -42.5% in assay [4] (at 50.0 µM). In addition, the growth inhibition is 3% in assay [5] (setting [7]); 3% in assay [5] (setting [8]); 7.7% in assay [5] (at 50.0 µM); 3% in assay [6] (setting [7]); 6% in assay [6] (setting [8]); 24.1% in assay [6] (at 50.0 µM).
As for `CC(=O)Oc1cc2c(=O)oc3c(OC(C)=O)c(OC(C)=O)c(OC(C)=O)c4c(=O)oc(c1OC(C)=O)c2c34`, the growth inhibition was 40% in assay [1] (setting [7]); 58% in assay [1] (setting [8]); 89.5% (active) in assay [1] (at 50.0 µM); 41% in assay [2] (setting [7]); 48% in assay [2] (setting [8]); 76.6% (active) in assay [2] (at 50.0 µM). The growth inhibition in assay [3] (setting [7]) is 37%; in assay [3] (setting [8]) it was 61%; in assay [3] (at 50.0 µM), 87.2% (active); in assay [4] (setting [7]), 20%; in assay [4] (setting [8]), 40%; in assay [4] (at 50.0 µM), 73.8% (active). Moreover, the growth inhibition in assay [5] (setting [7]) was 45%; in assay [5] (setting [8]) it was 71% (active); in assay [5] (at 50.0 µM), 88.3% (active); in assay [6] (setting [7]), 39%; in assay [6] (setting [8]), 45%; in assay [6] (at 50.0 µM), 88.2% (active).
For the compound `C=CCCCCCCCCC(=O)ON(Cc1ccc(O)c(OC)c1)C(=O)C(F)(F)F`, the growth inhibition was 3% in assay [1] (setting [7]); 73% (active) in assay [1] (setting [8]); 70.7% (active) in assay [1] (at 50.0 µM); -7% in assay [2] (setting [7]); 66% in assay [2] (setting [8]); 84.3% (active) in assay [2] (at 50.0 µM). Moreover, the growth inhibition in assay [3] (setting [7]) was -8%; in assay [3] (setting [8]) it was 67%; in assay [3] (at 50.0 µM), 89.2% (active); in assay [4] (setting [7]) it was 20%; in assay [4] (setting [8]), 61%; in assay [4] (at 50.0 µM) it was 85.5% (active). Also, the growth inhibition was -12% in assay [5] (setting [7]); 40% in assay [5] (setting [8]); 90.5% (active) in assay [5] (at 50.0 µM); 7% in assay [6] (setting [7]); 86% (active) in assay [6] (setting [8]); 85.9% (active) in assay [6] (at 50.0 µM).
In the case of `O=C(NCc1ccccc1)C1C(=O)N(Cc2ccccc2)C(=O)/C1=N/O` (stereo not given), the growth inhibition is -16% in assay [1] (setting [7]); -1% in assay [1] (setting [8]); -17.1% in assay [1] (at 50.0 µM); 2% in assay [2] (setting [7]); 1% in assay [2] (setting [8]); 16.8% in assay [2] (at 50.0 µM). In addition, the growth inhibition was -14% in assay [3] (setting [7]); -22% in assay [3] (setting [8]); 35.2% in assay [3] (at 50.0 µM); -4% in assay [4] (setting [7]); -1% in assay [4] (setting [8]); -22.5% in assay [4] (at 50.0 µM). The growth inhibition was 2% in assay [5] (setting [7]); -1% in assay [5] (setting [8]); 31.6% in assay [5] (at 50.0 µM); -2% in assay [6] (setting [7]); -3% in assay [6] (setting [8]); 12.8% in assay [6] (at 50.0 µM).
For the compound `O=[N+]([O-])c1cnc(F)c(Br)c1`, the growth inhibition in assay [1] (setting [7]) was 99% (active); in assay [1] (setting [8]) it was 99% (active); in assay [1] (at 50.0 µM) it was 99.1% (active); in assay [2] (setting [7]), 99% (active); in assay [2] (setting [8]), 100% (active); in assay [2] (at 50.0 µM) it was 99.2% (active). Further, the growth inhibition is 99% (active) in assay [3] (setting [7]); 99% (active) in assay [3] (setting [8]); 99.2% (active) in assay [3] (at 50.0 µM); 98% (active) in assay [4] (setting [7]); 99% (active) in assay [4] (setting [8]); 98.7% (active) in assay [4] (at 50.0 µM). Besides, the growth inhibition is 99% (active) in assay [5] (setting [7]); 99% (active) in assay [5] (setting [8]); 99.1% (active) in assay [5] (at 50.0 µM); 99% (active) in assay [6] (setting [7]); 99% (active) in assay [6] (setting [8]); 99.3% (active) in assay [6] (at 50.0 µM).
Consider `Cc1ccc(SSCCCCS(=O)O)cc1`, for which the growth inhibition in assay [1] (setting [7]) was -2%; in assay [1] (setting [8]) it was 33%; in assay [1] (at 50.0 µM) it was 65.7%; in assay [2] (setting [7]) it was 4%; in assay [2] (setting [8]), 85% (active); in assay [2] (at 50.0 µM), 62.2%. Besides, the growth inhibition was 5% in assay [3] (setting [7]); 91% (active) in assay [3] (setting [8]); 82.8% (active) in assay [3] (at 50.0 µM); -5% in assay [4] (setting [7]); 64% in assay [4] (setting [8]); 84.9% (active) in assay [4] (at 50.0 µM). Moreover, the growth inhibition was 13% in assay [5] (setting [7]); 88% (active) in assay [5] (setting [8]); 80.3% (active) in assay [5] (at 50.0 µM); 1% in assay [6] (setting [7]); 80% (active) in assay [6] (setting [8]); 91.8% (active) in assay [6] (at 50.0 µM).
`CCN(CC)CCNc1c(O)cc(C)c2sc3ccccc3c(=O)c12`: the growth inhibition is 18% in assay [1] (setting [7]); 95% (active) in assay [1] (setting [8]); 98.5% (active) in assay [1] (at 50.0 µM); 10% in assay [2] (setting [7]); 94% (active) in assay [2] (setting [8]); 99% (active) in assay [2] (at 50.0 µM). Moreover, the growth inhibition in assay [3] (setting [7]) is 7%; in assay [3] (setting [8]), 98% (active); in assay [3] (at 50.0 µM) it was 98.8% (active); in assay [4] (setting [7]), 11%; in assay [4] (setting [8]), 84% (active); in assay [4] (at 50.0 µM) it was 96.8% (active). The growth inhibition in assay [5] (setting [7]) was 3%; in assay [5] (setting [8]), 84% (active); in assay [5] (at 50.0 µM), 97.2% (active); in assay [6] (setting [7]), 2%; in assay [6] (setting [8]), 96% (active); in assay [6] (at 50.0 µM) it was 98.3% (active).
